GPR32 ag: qHTS for Agonists of Human Resolvin D1 Receptor DRV1 | Probable G-protein coupled receptor 32 (Homo sapiens), O75388 | activation, % at 76.9 µM | hit rate 2.5% among 48,000 | CHO-K1 GPR32 beta-arrestin PathHunter luminescence, 90 min; zero percent set by DMSO-only wells;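 active = activation of at least 60% and not above a set upper limit, about 1 call in 100 departs from these limits; inconclusive = activation of 40% to 60%, or above that upper limit; inactive = activation under 40%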; note: 0% is about no effect
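Agonism was scored as beta-arrestin recruitment to ProLink-fused GPR32 in stably transfected CHO-K1 cells, giving a chemiluminescent beta-Gal signal; compounds were incubated 90 min at 37 °C.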
HTT promoter inh: Primary qHTS for Identification of Small Molecule Inhibitors of Huntingtin Promoter Activity | HEK293 HTT promoter firefly luciferase reporter, 24 h | Potency, µM (series often up to 57.5 µM), for the others: at the highest dose activity change, negative = inhibition, hits mostly inhibitors | hit rate 0.93% among 48,000 | AID 1508623, 2021; note: potency is the fitted concentration of half-maximal effect; nearly all actives have a fitted effect of over 50% in size
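Firefly luciferase readout (Dual-Glo, 10 min RT) after 24 h, 37 °C compound exposure (final up to 57.5 uM) of HEK293 reporter cells cultured 24 h beforehand; PTC124 at 50 uM final as control inhibitor; activity scaled vehicle 0%, zero RLU -100%.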
HTT-AS act: Primary qHTS for Identification of Small Molecule Activators of Huntingtin-Antisense Promoter Activity | HEK293 HTT-AS promoter firefly luciferase reporter, 24 h; response scale: percent change from vehicle, -100% = no light | Potency, µM (highest dose often 57.5 µM), for inactives: at the top dose activity change, positive = activation, most hits filed as activators | hit rate 0.24% among 48,000 | AID 1508624, 2021; note: potency is the fitted concentration of half-maximal effect; nearly all actives have a fitted effect of over 55% in size
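HEK293 Fluc reporter, 2,500 cells/well, 24 h pre-culture; cpds up to 57.5 uM final, 24 h 37 degrees C; Dual-Glo, 10 min RT; normalized vehicle = 0%, zero RLU = -100%.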
OvCa metastasis: Primary qHTS assay for Inhibitors of ovarian cancer metastasis using an organotypic tumor microenvironment (TME) model | SKOV3ip1-GFP adhesion/invasion on 3D omental model, fluorescence | Potency, µM (top dose mostly 45.8 µM), for the others: at the highest dose activity change, negative = inhibition, hits mostly inhibitors | hit rate 0.1% among 46,000 | AID 1963576, 2024;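 note: potency is the fitted concentration of half-maximal effect; plate controls were DMSO wells for no effect and tomatine positive control wells for full effect; nearly all actives have a fitted effect of over 65% in size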
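Primary human omental fibroblast/mesothelial 3D culture pre-formed 48 h. SKOV3ip1-GFP cells added with compounds (0.36-46 umol/L), incubated 2 h RT/16 h 37 C, fixed; GFP cells quantified at 488/509 nm.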
NTMT1 inh: Primary qHTS for Inhibitors of N-terminal methyltransferase 1 (NTMT1): MTaseGlo Assay. N-terminal Xaa-Pro-Lys N-methyltransferase 1 (Homo sapiens), Q9BV86. NTMT1 MTase-Glo SAH luminescence, purified enzyme. Potency, µM (titrated, usually from 114 µM), without a hit: top-dose activity change, negative = inhibition, actives largely listed as inhibitors. hit rate 2.5% among 59,000. AID 1645870, 2021;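 note: potency is the fitted concentration of half-maximal effect; plate controls were DMSO vehicle for no effect and no enzyme for full effect; nearly all actives have a fitted effect of over 65% in size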
Target sequence (Q9BV86 whole entry, looked up): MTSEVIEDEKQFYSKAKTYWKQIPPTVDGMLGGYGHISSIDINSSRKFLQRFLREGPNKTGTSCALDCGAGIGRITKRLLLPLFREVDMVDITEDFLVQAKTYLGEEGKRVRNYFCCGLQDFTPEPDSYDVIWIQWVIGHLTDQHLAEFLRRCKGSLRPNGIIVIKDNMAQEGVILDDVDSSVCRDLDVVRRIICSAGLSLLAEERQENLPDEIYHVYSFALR
The depositor's hits bear a star; i = inactive; ? = inconclusive; . = not tested or not shown; ! = a repeat was not active; [ ] = dose if it differs, or a comment. Sampled rows, rich in hits. Any-hit rate of the full collection: about 4.5%. Unless noted, calls come from the whole dose curve; as a rule, active = well fitted curve in the direction sought with a large enough effect; inconclusive = small, poorly fitted or top-dose-only effect, or another doubt; inactive = no such curve, though single readings can be large; an effect the other way counts as inactive or inconclusive.

SMILES	GPR32 ag	HTT promoter inh	HTT-AS act	OvCa metastasis	NTMT1 inh
COc1ccc(Cc2nccc3cc(OC)c(OC)cc23)cc1OC	119*!	-11%	-17%	1%	-5%
Cc1c(P(=S)(c2ccccc2)c2ccccc2)[n+]2ccccc2n1C	.	.	.	.	16µM*!
Cc1cccc(-n2nc(C)c3c2NC(=O)CSC3c2ccccc2Cl)c1 (stereo not given)	63*	?	-34%	1%	4%
O=C(Nc1ccc2c(c1)OCCO2)c1cccn(Cc2cccc(F)c2)c1=O	-1	0%	7%	1%	2%
CC1Oc2cc3c(-c4c(O)cc(O)c5c(O)c6c(cc45)OC(C)C(C)C6=O)c(O)cc(O)c3c(O)c2C(=O)C1C (stereo not given)	.	.	.	.	18µM*
CC(=O)c1ccc(NC(=O)c2sc3nc4c(cc3c2N)N2CCC4CC2)cc1	41	-16%	-23%	i	-8%
COCC(=O)N(c1c(C)cccc1C)C(C)C(=O)OC (stereo not given)	8	-8%	-6%	.	25%[57.5 µM]
Cc1cccc(-c2nc(CN3C(=O)CN=C(c4ccccc4)c4ccccc43)c(C)o2)c1	63*	?	-45%	1%	-3%
Cc1c(C(c2ccc(F)cc2)c2c(O)c3ccccc3oc2=O)c(=O)n(-c2ccccc2)n1C (stereo not given)	7	-19%	-27%	-8%	9%
Cc1ccccc1Cn1cccc(C(=O)Nc2nc3ccccc3s2)c1=O	1	0.32µM*	-82%	i	-12%
CCOC(=O)c1ccc(NC(=O)c2cccn(Cc3ccccc3F)c2=O)cc1	34	1.4µM*	-49%	17%	8%
Cc1[nH]c2ccccc2c1P(=S)(c1ccccc1)c1ccccc1	.	.	.	.	12%
Cc1ccccc1-n1nc(C)c2c1NC(=O)CSC2c1ccc(Cl)cc1 (stereo not given)	?	?	-24%	-1%	8%
CCc1ccc(NC(=O)c2cccn(Cc3cccc([N+](=O)[O-])c3)c2=O)cc1	17	?	-16%	i	0%
COc1cc(CC#N)cc(OC)c1OC	-17	15%	0%	.	16%[57.5 µM]
CCN(CC)C(=O)N[C@@H]1C=C2c3cccc4[nH]cc(c34)C[C@@H]2N(C)C1	64*	-13%	?	.	-13%[57.5 µM]
Nc1ccc(Cl)cc1C(=O)c1ccccc1F	46	-16%	-16%	.	-3%[57.5 µM]
C[C@]12CC[C@@H]3c4ccc(OC(=O)N(CCCl)CCCl)cc4CC[C@H]3[C@@H]1CC[C@@H]2O	0	-8%	-12%	.	22µM*
Clc1ccc(OCC2=NCCN2)cc1Cl	.	.	.	.	0%[57.5 µM]
ClC1=C(Cl)[C@]2(Cl)[C@@H]3[C@@H]4C[C@@H]([C@H]5O[C@@H]45)[C@@H]3[C@@]1(Cl)C2(Cl)Cl	113*	2%[116 µM]	-14%[116 µM]	.	32%
Nc1ccc(Cl)cc1N	-52	22%[116 µM]	?	.	1%
CN1C[C@H](CNC(=O)OCc2ccccc2)C[C@@H]2c3cccc4c3c(cn4C)C[C@H]21	80*!	-21%	-21%	.	-18%[57.5 µM]
O=C1OC(c2ccc(O)c(S(=O)(=O)O)c2)(c2ccc(O)c(S(=O)(=O)O)c2)c2c(Br)c(Br)c(Br)c(Br)c21	-6	-5%	0%	.	79µM*
N#Cc1cc2c(nc1SCC(=O)Nc1cccc(F)c1)C1CCN2CC1	68*	?	-39%	i	0%
CCCn1c(=O)c2[nH]c(C3CCCC3)nc2n(CCCOC(=O)c2ccc(S(=O)(=O)F)cc2)c1=O	-24	.	.	.	.

Assay outcomes as filed in PubChem BioAssay.
